# In all, about 16,000 compounds went through this assay and about 5,800 (36%) were called active. Not shown: some 23% with an inconclusive outcome. Calls come from the whole dose curve; as a rule, active = well fitted curve in the direction sought with a large enough effect; inconclusive = small, poorly fitted or top-dose-only effect, or effect the other way; inactive = no such curve, though single readings can be large or run the other way. The list shows a part of the results.
# Molecular target: Cytochrome P450 2C19 (Homo sapiens) (UniProt P33261)
# Sequence (P33261 whole entry, looked up): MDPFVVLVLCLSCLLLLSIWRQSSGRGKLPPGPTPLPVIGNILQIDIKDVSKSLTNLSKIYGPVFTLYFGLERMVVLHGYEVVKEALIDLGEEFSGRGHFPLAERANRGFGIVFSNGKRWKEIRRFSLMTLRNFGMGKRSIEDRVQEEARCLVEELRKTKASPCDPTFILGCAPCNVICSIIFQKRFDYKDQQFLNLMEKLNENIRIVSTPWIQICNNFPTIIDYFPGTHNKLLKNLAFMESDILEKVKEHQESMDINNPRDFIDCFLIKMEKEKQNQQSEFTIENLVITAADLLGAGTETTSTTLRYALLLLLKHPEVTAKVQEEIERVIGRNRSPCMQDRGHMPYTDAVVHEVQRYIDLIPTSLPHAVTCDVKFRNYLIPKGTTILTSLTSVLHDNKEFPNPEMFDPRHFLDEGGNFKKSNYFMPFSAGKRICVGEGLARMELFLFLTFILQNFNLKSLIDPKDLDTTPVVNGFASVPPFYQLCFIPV
# Experiment: Cytochrome panel assay with activity outcomes
# Conditions: recombinant CYP, pro-luciferin dealkylation, luminescence, p450-cyp2c19; series mostly up to 57.1 µM
# % is set by controls: 0 for no effect and ±100 for the full control effect.
Structure (SMILES),AC50,"activity, negative = inhibition"
CC(=O)OCC(=O)[C@@]1(O)[C@H](C)C[C@@H]2[C@H]3CCC4=CC(=O)C=C[C@]4(C)[C@]3(F)[C@@H](O)C[C@@]21C,inactive,–
CCOc1ccccc1Nc1nc(-c2sc(NC(=O)c3ccccc3)nc2C)cs1,3.16 µM (active),–
O=C(C[n+]1cccc(NC(=O)c2ccccc2)c1)c1ccc(NC(=O)c2ccccc2)cc1,39.8 µM (active),–
CC1CCCC(C)N1CCNC(=O)Cn1nc(-c2ccccc2)ccc1=O (stereo not given),inactive,–
O=C(N/N=C/c1ccc(Br)s1)c1ccccc1[N+](=O)[O-],12.6 µM (active),–
O=c1[nH]c2cc([N+](=O)[O-])c([N+](=O)[O-])cc2[nH]c1=O,inactive,–
CCOC(=O)C1(S(=O)(=O)c2ccccc2)CCN(Cc2ccccc2)CC1,2.51 µM (active),–
c1ccc2c(c1)CCCc1cc(NCCN3CCOCC3)nnc1-2,inactive,–
CN(C)c1ncc2nc(-c3ccc(F)cc3)c(=O)n(Cc3cccs3)c2n1,inactive,–
N#CC(c1ccc(Cl)cc1)c1nc2ccccc2nc1C(F)(F)F (stereo not given),0.562 µM (active),–
O[C@]1(c2ccccc2)c2ccccc2NC2=NCCN21,–,36.2% [at 11.4 µM] (inactive)
Cc1cc(C)cc(N(CC(=O)NCCSc2ccccn2)S(=O)(=O)c2ccccc2)c1,2.24 µM (active),–
O=C(Cc1ccc(Cl)cc1)Nc1cccc(-c2nnc(-c3ccco3)o2)c1,0.0158 µM (active),–
CCc1nnc(NC(=O)C2Cc3ccccc3CN2S(=O)(=O)c2ccc(C)cc2)s1 (stereo not given),0.631 µM (active),–
COC(=O)CC[C@@H](C)[C@H]1CC[C@H]2[C@H]3CC[C@H]4C[C@@H]5CC[C@@]4(C)C3(O5)[C@@H](Br)[C@@H](Br)[C@@]12C,–,-31% [at 11.4 µM] (inactive)
COc1ccc2[nH]cc(CCNc3ncnc4ccc(-c5cccc(C#N)c5)cc34)c2c1,7.94 µM (active),–
N[C@H](CCC(=O)NCS(=O)(=O)O)C(=O)O,inactive,–
O=C(O)CC(O)C(=O)O (stereo not given),inactive,–
Cc1cccc(NC(=O)Cn2cccc2)c1,15.8 µM (active),–
N[C@@H](Cn1cc(F)c(=O)[nH]c1=O)C(=O)O,inactive,–
N#Cc1ccc(CN2CC[C@@]3(CCCN(C(=O)c4cc(C(F)(F)F)cc(C(F)(F)F)c4)C3)C2)cc1,inactive,–
c1ccc(Cc2nnc(Sc3ccccc3)c3ccccc23)cc1,5.01 µM (active),–
COc1ccc(-n2c(C)n[nH]c2=O)cc1OC,inactive,–
COc1cc(C(=O)NC(=S)Nc2cccc(-c3cc4ccccc4oc3=O)c2)cc(OC)c1OC,5.01 µM (active),–

Structure (SMILES),AC50,"activity, negative = inhibition"
COc1cccc(C(=O)/C=C/c2ccc(SC)cc2)c1,0.631 µM (active),–
COc1ccc(-c2nc3cnc(Nc4cccc(OC)c4)nc3n(Cc3cccs3)c2=O)cc1,inactive,–
CN(C)Cc1ccccc1-c1nccc(NCc2cccs2)n1,inactive,–
Cc1cccc(NC(=O)CCSc2nc(C)cc(C)n2)c1,4.47 µM (active),–
COC(=O)N1CCC2(CCN(Cc3ccccc3OC)CC2)CC1,inactive,–
c1ccc2cc(NCNc3ccc4ccccc4c3)ccc2c1,2.51 µM (active),–
COc1ccc(Br)cc1/C=C/C(=O)Nc1c(C)cccc1C,4.47 µM (active),–
CCNc1ncc2nc(-c3cccc(C#N)c3)c(=O)n(CCC#N)c2n1,inactive,–
CC1=C(C(=O)N2CCCCCC2)C2(CCC(C)CC2)OC1=O (stereo not given),10 µM (active),–
c1cc(CN2CCCCC2)cc(OCCCNc2nc3ccccc3s2)c1,inactive,–
CC(=O)OC1CCC(OC(C)=O)c2c1n([O-])c(C)c(C)[n+]2=O (stereo not given),inactive,–
Nc1ccccc1S[C@@H](C[N+](=O)[O-])c1ccc2c(c1)OCO2,1.58 µM (active),–
CC(C)NC(=O)N1CCCC2(CCN(C(=O)c3ccco3)CC2)C1,inactive,–
CC(C)=CCc1c2c(c3occ(-c4ccc(O)c(O)c4)c(=O)c3c1O)C=CC(C)(C)O2,2 µM (active),–
CNc1cc(CS(=O)c2ccccc2)nc(-c2ccccc2)n1 (stereo not given),1.41 µM (active),–
CCOC(=O)c1ccc(OC(=O)CCCCCN=C(N)N)cc1,inactive,–
CCC(=O)NC(=S)Nc1ccc(NC(=O)COc2ccc(Cl)cc2Cl)cc1,2.82 µM (active),–
O=S(=O)(NCc1cc(-c2ccccc2)no1)c1ccc(Cl)cc1,0.708 µM (active),–
CCNC(=O)c1ccc(-n2nc(C(F)(F)F)c3c2CCCC3)cc1,5.62 µM (active),–
CCCCN(CCCC)CCCOC(=O)c1ccc(N)cc1,inactive,–
NS(=O)(=O)c1ccc(N=Nc2c(O)c(C(=O)O)cc3ccccc23)cc1,–,9.68% [at 11.4 µM] (inactive)
NC[C@H](O)C1CCCCCCC1,inactive,–
CCC(C)(C)n1nnnc1C(C(C)C)N(Cc1ccco1)Cc1cc2cc3c(cc2[nH]c1=O)OCO3 (stereo not given),10 µM (active),–
COC(=O)COc1ccc(/C=C2/SC(=O)N(CC(=O)N3CCCC3)C2=O)cc1Br,inactive,–

Structure (SMILES),AC50,"activity, negative = inhibition"
Cc1cn2c(-c3ccncc3)nnc2s1,inactive,–
CN(C)CCCO[C@H]1[C@@H]2OC(C)(C)O[C@@H]2O[C@@H]1[C@H](O)CO,inactive,–
CCc1nnc(NC(=O)CCC(=O)NCc2ccccc2OC)s1,inactive,–
CCN1CCN(CCCNC(=O)C(NC(=O)C2CCC(C)CC2)C(C)C)CC1 (stereo not given),inactive,–
COC(=O)C(NC(=O)c1ccc(Cl)cc1)(Nc1nc(C)cs1)C(F)(F)F (stereo not given),5.01 µM (active),–
Cn1c(=O)n(CCC(=O)O)c2ccccc21,inactive,–
CCOc1ccc(OCc2ccc(C(=O)N3CCc4ccccc4C3)o2)cc1,5.62 µM (active),–
CCOC(=O)c1cc2sc(C)cc2n1CC(=O)N1CCN(C(=O)c2ccco2)CC1,25.1 µM (active),–
Cc1noc(C)c1C(=O)N1CCC2(CC1)CN(c1ncccn1)C2,inactive,–
COC(=O)Nc1nc2ccc(Sc3ccccc3)cc2[nH]1,inactive,–
O=C(c1cccc(F)c1)N1CCC2(CC1)CN(c1ccncc1)C2,3.16 µM (active),–
O=C(O)c1ccccc1C(=O)Nc1nccs1,inactive,–
O=C(CC(NS(=O)(=O)c1ccc(Cl)cc1)c1ccco1)NCc1ccco1 (stereo not given),7.94 µM (active),–
O=C(N/N=C1\CCCc2ccccc21)c1ccc([N+](=O)[O-])cc1Cl,4.47 µM (active),–
COc1ccc(-n2c(=O)c(-c3ccc(F)cc3)nc3cnc(OC)nc32)cc1,inactive,–
C/C(=N\N=C(c1ccccc1)c1ccccc1)c1cccs1,3.55 µM (active),–
NCCS,inactive,–
CCCC[S@@](=N)(=O)CC[C@@H](N)C(=O)O,inactive,–
COc1ccc(C(=O)N2CCC3(CCCN(C)C3)CC2)cc1,inactive,–
Cc1cc(-c2ccccc2)nnc1NCCN1CCOCC1,inactive,–
Cc1cc(Cc2cc(Cc3cc(C)cc(C(C)(C)C)c3O)c(C)cc2C)c(O)c(C(C)(C)C)c1,1 µM (active),–
N#CCCn1c(=O)c(CCc2ccccc2)nc2cnc(Nc3ccccc3)nc21,inactive,–
O=C(c1ccncc1)N1CCC2(CC1)CN(c1ncccn1)C2,inactive,–
O=C(O)c1ccccc1/C=N\N=C1c2ccccc2-c2ccccc21,–,2.09% [at 11.4 µM] (inactive)

Structure (SMILES),AC50,"activity, negative = inhibition"
Clc1ccc2c(c1)N=C(N1CCNCC1)c1ccccc1N2,inactive,–
N#Cc1cc(N)ccc1Sc1ccc(Cl)cc1,3.16 µM (active),–
Nc1nc(-c2ccccc2)cc(-c2ccccc2O)n1,10 µM (active),–
CCn1c(-c2ccccc2Cl)nn(CC(=O)Nc2ccc(OC)cc2)c1=S,3.55 µM (active),–
O=C(O)c1cc2c(o1)CCC/C2=N\O,inactive,–
CCCn1c(-c2ccccc2)nc2c(=O)n(C)c(=O)[nH]c21,inactive,–
FC(F)(F)c1ccccc1-c1ccc2ncnc(NC3CC3)c2c1,2 µM (active),–
CC1CCc2c(C(=O)Nc3nccs3)csc2C1 (stereo not given),2.82 µM (active),–
O=C(NCCc1ccccc1)N1c2ccccc2Sc2ccccc21,2.82 µM (active),–
COc1ccccc1C(=O)NCCn1cc(SCC(=O)Nc2nnc(C)s2)c2ccccc21,8.91 µM (active),–
Cn1c(SCc2nnc(-c3ccc(F)cc3)o2)nnc1C1COc2ccccc2O1 (stereo not given),17.8 µM (active),–
COc1ccc([C@@H]2CNC(=O)C2)cc1OC1CCCC1,inactive,–
C[C@@H](O)[C@H]1C(=O)N2C(C(=O)O)=C(S[C@@H]3CN[C@H](C(=O)N(C)C)C3)[C@H](C)[C@H]12,inactive,–
COc1ccc(Br)c2c1C[C@H](C(=O)O)CC2,–,39.7% [at 11.4 µM] (inactive)
CCc1ccc(NC(=O)Cn2nc(C(F)(F)F)c3c2CCC3)cc1,7.94 µM (active),–
Cc1cc(Br)ccc1NCc1ccccn1,0.251 µM (active),–
Nc1ncnc2c1nc(-c1ccccc1)n2[C@H]1O[C@@H](CO)[C@@H](O)[C@H]1O,–,-0.591% [at 11.4 µM] (inactive)
O=C(Cc1cccs1)N/N=C/C(Br)=C/c1ccccc1,7.08 µM (active),–
O=C(NCc1ccc2c(c1)OCO2)C1CC(c2cccc(Br)c2)=NO1 (stereo not given),11.2 µM (active),–
O=C(Nc1ccc(Cl)c(C(F)(F)F)c1)C1CCCN(S(=O)(=O)c2cnc[nH]2)C1 (stereo not given),0.562 µM (active),–
Cn1c(=O)c(-c2ccccc2)nc2cncnc21,inactive,–
COc1ccc(CNc2ncnc3ccc(-c4ccoc4)cc23)c(OC)c1,7.94 µM (active),–
COc1ccc(C(=O)N2CCC3(CCN(C(=O)Nc4cccc(F)c4)CC3)CC2)cc1,inactive,–

# — PubChem BioAssay AID1851 (National Center for Advancing Translational Sciences (NCATS), 2009)
